Screening results: PubChem BioAssay, National Center for Advancing Translational Sciences (NCATS)
HP1b binding inh – HTS for Inhibitors of HP1-beta Chromodomain Interactions with Methylated Histone Tails; AlphaScreen HP1-beta / biotin-H3K9me3 peptide binding; Potency, µM (doses to about 114 µM), for the others: at the highest dose activity change, negative = inhibition, most hits filed as inhibitors; 390,000 tested, 0.56% active; AID 540317, 2011; also: nearly all actives have a fitted effect of over 70% in size
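HP1-beta protein (50 nM final) preincubated 30 min at room temperature with biotinylated H3(1-18)K9me3 peptide (50 nM) in PBS pH 7.4, 0.01% Tween-20, then compound added for 30 min. AlphaScreen streptavidin donor/nickel chelate acceptor beads (10 ug/mL final), 30 min dark, luminescence read.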
G9a inh – qHTS Assay for Inhibitors of Histone Lysine Methyltransferase G9a | G9a H3K9 monomethylation, AlphaScreen, 2 h | 350,000 tested, 8.8% active | AID 504332, 2011 | Histone-lysine N-methyltransferase EHMT2 (Homo sapiens), Q96KQ7 | Potency, µM (top dose mostly 102 µM), for inactives: at the highest dose activity, negative = inhibition, most hits filed as inhibitors; also: % is scaled to controls: 0 for no effect and ±100 for the full control effect; nearly all actives have a fitted effect of over 75% in size
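Step 1: enzyme (final 20 nM) with compound, 15 min RT. Step 2: substrate peptide 500 nM and SAM 20 uM, 2 h RT. Step 3: anti-H3K9me1 antibody and AlphaScreen beads, 10 min, then plate read.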
BAZ2B inh – qHTS Assay for Inhibitors of BAZ2B. Bromodomain adjacent to zinc finger domain protein 2B (Homo sapiens), Q9UIF8. AlphaScreen BAZ2B-H3K14Ac peptide displacement. Potency, µM (series often up to 114 µM), inactives show at the highest dose activity change, negative = inhibition, most hits filed as inhibitors. 360,000 tested, 4.4% active; also: % is scaled to controls: 0 for no effect and ±100 for the full control effect; nearly all actives have a fitted effect of over 60% in size
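Multi-concentration screen (max 110 uM) measuring displacement of acetylated histone H3 peptide from BAZ2B by AlphaScreen, using 50 nM protein, 50 nM peptide and 10 ug/mL streptavidin donor plus Ni-chelate acceptor beads.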
12-LOX inh – Primary qHTS assay for inhibitors of human arachidonate 12S-lipoxygenase (ALOX12): Round 2 | Polyunsaturated fatty acid lipoxygenase ALOX12 (Homo sapiens), P18054 | purified 12hLO, xylenol orange hydroperoxide absorbance | Potency, µM (titrated, usually from 108 µM), inactives show at the highest dose activity change, negative = inhibition, actives largely listed as inhibitors | 580,000 tested, 1.1% active | AID 1671190, 2021; also: % is scaled to controls: 0 for no effect and ±100 for the full control effect
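Hydroperoxide product was detected by ferrous iron/xylenol orange as the 573 to 405 nm absorbance ratio. Arachidonic acid at 40 uM (final) was turned over for 30 min at room temperature by 150 nM human 12hLO, pH 7.0 Hepes buffer, after 15 min compound preincubation.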
Sfp inh – qHTS Assay for Inhibitors of Bacillus subtilis Sfp phosphopantetheinyl transferase (PPTase). Potency, µM, without a hit: largest response in the series, negative = inhibition, usual class: inhibitors. 310,000 tested, 3.5% active. Biochemical Sfp PPTase activity, qHTS. 4'-phosphopantetheinyl transferase ffp (Bacillus subtilis), Q9F4F7;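 also: the enzyme is Sfp with the accession as filed and its product quenches rhodamine fluorescence; 0% = enzyme reaction without inhibitor and -100% = no enzyme wells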
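Buffer: 50 mM Hepes-Na pH 7.6, 10 mM MgCl2, 0.01% Nonidet P-40, 0.01% BSA. Enzyme 15 nM, pre-exposed to compound 15 min; substrates then added and fluorescence change tracked over 30 min.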
JMJD2A Tudor – qHTS Assay for Inhibitors of JMJD2A-Tudor Domain; 390,000 tested, 4.4% active; AlphaScreen JMJD2A-Tudor / H3K4me3 peptide binding; Potency, µM (doses to about 114 µM), for the others: top-dose activity change, negative = inhibition, most hits filed as inhibitors; Lysine-specific demethylase 4A (Homo sapiens), O75164; also: % is scaled to controls: 0 for no effect and ±100 for the full control effect; nearly all actives have a fitted effect of over 50% in size
* hit, by the source's call; u = inconclusive; x = not tested or not shown; ! = a repeat was not active; [ ] = remark or other dose. Most compounds without a hit are left out; they make up all but 8.7% or so of the library. Calls follow the shape of the dose curve; as a rule, active = well fitted curve in the direction sought with a large enough effect; inconclusive = small, poorly fitted or top-dose-only effect, or another doubt; inactive = no such curve, though single readings can be large; an effect the other way counts as inactive or inconclusive. Potency is read from the fitted curve at half-maximal effect.

SMILES	HP1b binding inh	G9a inh	BAZ2B inh	12-LOX inh	Sfp inh	JMJD2A Tudor
c1cncc(-c2cnc3n[nH]c(-c4ccc5c(c4)OCO5)c3n2)c1	x	x	x	-3%[176 µM]	x	x
CC(=O)N(CCC(Cc1ccccc1)c1ccco1)Cc1ccco1 (stereo unspecified)	1%	u	u	u	45µM*	-35%
COc1cccc(C2C3=C(CC(C)(C)CC3=O)Nc3nc(-c4cc(OC)c(OC)c(OC)c4)nn32)c1 (stereo unspecified)	x	x	x	-5%	x	x
Cc1ccc(N/C=C/C(=O)C(C)(C)C)c(O)c1	-10%	-14%	u	x	89µM*	-32%
CCNC(=O)N(C1CC1)C1CCOC2(CCN(C(=O)CCc3cccc(OC)c3)CC2)C1 (stereo unspecified)	x	x	x	26%	x	x
CCn1cc(C(=O)NCc2ccco2)c2cc(OC)c(OC)cc2c1=O	17%	u	5%	2%	-6%	-17%
NC(=O)c1nn(CC(O)COc2ccccc2)c(=O)c2ccccc12 (stereo unspecified)	x	x	x	-1%	x	x
COC(=O)C/C=C\[C@@H](C)[C@@H](/C=N\OCC[C@@H]1C=C[C@H](OC(C)=O)[C@H](COC(C)=O)O1)OC	x	x	x	x	1µM*	x
CCCn1c(=O)c2ccccc2n2c(SCCOc3ccc(C)cc3)nnc12	45%	u	7%	-6%[57.4 µM]	u	28µM*
Cc1ccc(CN(C)Cc2ccccc2)o1	x	x	x	11%	x	x
COc1cc(/C=N/Nc2ccc([N+](=O)[O-])cn2)cc(OC)c1O	82%	8.9µM*	-28%	-3%	-7%	-23%
Cc1ccc(CN(Cc2cc3cc4c(cc3[nH]c2=O)OCCO4)Cc2nnnn2Cc2ccco2)cc1	-16%	13µM*	-32%	-20%	10µM*	-35%
CCc1nnc([C@@H]2CC(F)(F)CN2Cc2cccn2C)o1	x	x	x	-8%	x	x
O=C(NCC1CCCCN1)c1cc(OCC(F)(F)F)ccc1OCC(F)(F)F (stereo unspecified)	39%	15%[59 µM]	4%	1.5µM*!	14%	-2%
CN(C)C[C@@H]1CN(c2ccccn2)C[C@H]1NC(=O)c1ccsc1	x	x	x	-1%	x	x
CCOC(=O)c1nc2ccccc2nc1NCCc1ccccc1	x	x	x	-29%	x	x
COc1ccc(Cl)cc1NC(=O)CCC1CCCN(C(=O)CN2CCOC2=O)C1 (stereo unspecified)	x	x	x	42%	x	x
COc1ccc(N2CCN(C(c3cc(OC)ccc3OC)c3nnnn3Cc3ccco3)CC2)cc1 (stereo unspecified)	16µM*	16µM*	45µM*	22µM*	-15%	50µM*
COc1ccc(-c2c(C)nn3c(C(F)(F)F)cc(-c4ccc(Br)cc4)nc23)cc1	-9%	u	u	u	x	u
O=C(O)c1ccc2c(c1)OCO2	x	x	x	x	10%	x
Cc1cccc(S(=O)(=O)NC(=O)C2(C)CCN2C(=O)c2ccccc2CCc2ccccc2)c1 (stereo unspecified)	x	x	x	-7%	x	x
COC(=O)c1scc(S(=O)(=O)C(C)C)c1N/N=C(\C#N)C(=O)c1ccc(Cl)cc1	-6%	50µM*	-33%	-25%	-8%	u
Cc1cc(Br)ccc1OCCOCCN1CCCC1	2%	x	u	-2%	-4%	25µM*
COC(=O)c1sc(NC(=O)c2ccc(Cn3cc(Cl)cn3)o2)c(C#N)c1C	-41%	7.9µM*	-37%	4%	16µM*	u
CCC1(c2ccccc2)NC(=O)N(CC(=O)Nc2ccccc2C(=O)NC2CC2)C1=O (stereo unspecified)	37%	50µM*	4%	0%	x	-11%
COc1ccc(OCc2ccc(-c3nc(C#N)c(NCc4ccccc4)o3)o2)cc1	-20%	u	u	-11%	x	u
O=C(CSc1nc(C2CC2)nc2ccccc12)Nc1ccccc1	12%	21%[59 µM]	1%	-3%	13%	-9%
